Where “and” joins values, the source holds several entries; their conditions need not be identical. Identical values can stand only once. The campaign covered roughly 420,000 compounds. About 50,000 (12%) were called active. Where a call stands in place of a potency, no number is given. Roughly 26% stayed inconclusive and do not appear here. The sample as a whole holds a higher share of actives than the screen did. Values without a mark were called inactive. Calls follow the shape of the dose curve; as a rule, active = well fitted inhibition curve with a large enough effect; inconclusive = small, poorly fitted or top-dose-only effect; inactive = flat fitted curve, though single readings scatter.
Potency is read from the fitted curve at half-maximal effect.

The assay is described as follows: qHTS for Inhibitors of human tyrosyl-DNA phosphodiesterase 1 (TDP1): qHTS in cells in presence of CPT. Also: nearly all actives have a fitted effect of over 55% in size. The conditions noted are these: chicken DT40 Tdp1-/-;hTDP1 cells + 20 nM CPT, ATP luminescence, 48 h; series mostly up to 46.2 µM. In outline:
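Chicken DT40 Tdp1-/- cells complemented with human TDP1, 400 cells/well, exposed to compounds plus 20 nM camptothecin for at least 48 h at 37 C; viability read as ATP content by CellTiter-Glo luminescence.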
(In general: In qHTS, concentration-response curves come from the screen itself.)
Take `Cc1nnc(NC(=O)c2ccc3nccnc3c2)s1`: the Potency entry was “inactive”.

On to `CC(=O)Oc1c2c(c3c(c1CC=C(C)C)O[C@@]14C(=CC5CC1C(C)(C)OC4(C/C=C(\C)C(=O)O)C5=O)C3=O)OC(C)(CCC=C(C)C)C=C2` (some centres not stated), for which the Potency is 2.91 µM (active). On to `CN(C)c1ccc(-c2nc(NCCN3CCOCC3)c3ccccc3n2)cc1`, for which the Potency was 5.8 µM (active). On the same count and under the same terms, for `CCN(c1ncnc2c1cnn2-c1ccc(C)cc1)C1CCCCC1` the value was “inactive”. Same read-out and setting: for `CC(=O)C[C@H](O)CC(=O)[C@@H]1OC(=O)[C@@H](C)C/C=C\Cc2ccccc21` the value was “inactive”. For the molecule `O=C(Cn1nnc(-c2ccc3c(c2)OCO3)n1)NCc1ccco1`, the Potency entry is “inactive”. Same read-out and setting: for `Cn1c(=O)c(CCc2ccccc2)nc2cnc(Nc3ccccc3)nc21` the value was “inactive”. The same measure, in the same setting: for `COC(=O)C(C)Oc1ccc2c(-c3cccc([N+](=O)[O-])c3)cc(=O)oc2c1` (configuration not stated) the value was “inactive”; for `FC(F)(F)c1ccccc1-c1cc(NCc2ccccc2)ncn1`, 7.31 µM (active). As to `O=C(Cc1ccccc1)Nc1ccc(NC(=O)c2cccnc2)cc1`, the Potency entry is “inactive”.

With `COC(=O)c1ccc(OC)c(Cn2c(=O)n(Cc3ccccc3)c(=O)c3c2c2cc(OC)ccc2n3C)c1`, the Potency entry was “inactive”.

In the case of `Cc1ccc(NC(=S)N/N=C2/CCCc3c(C)cc(C)cc32)cc1`, the Potency entry was “inactive”. In the case of `COc1ccc(NS(=O)(=O)c2ccc(C)c(C(=O)NNC(=O)c3csc(N4CCOCC4)n3)c2)cc1`, the Potency result was “inactive”. As to `Cc1ccc(OC(=O)CCC(=O)Nc2ccc(Br)cc2)cc1`, the Potency result is “inactive”. Take `CCOC(=O)/C=c1\s/c(=C\c2ccc(C#N)cc2)c(=O)n1CC(=O)Nc1cccc(C)c1C`: the Potency is 1.3 µM (active).

Consider `CC1=C(C)CC(C(=O)NC(C)CCc2ccccc2)C(C(=O)O)C1` (configuration not stated), for which the Potency entry was “inactive”. Same read-out and setting: for `O=C(C1CC(=O)N(C2CCCCC2)C1)N1CCN(c2ccccc2)CC1` (configuration not stated) the value was “inactive”. Take `CCOc1ccccc1NC(=O)CSc1ncc(S(=O)(=O)c2ccc(C(C)(C)C)cc2)c(=O)[nH]1`: the Potency entry was “inactive”. On the same count and under the same terms, the value for `O=C(NCc1ccncc1)c1cccc(NS(=O)(=O)c2ccc(F)c(F)c2)c1` was “inactive”; that for `COc1ccccc1CNS(=O)(=O)c1c(C)[nH]c(C)c1C(=O)N1CCCCC1` was “inactive”. The same measure, in the same setting: for `Cn1c(N)c(C(=O)COC(=O)c2ccc3ccccc3c2)c(=O)n(C)c1=O` the value was “inactive”. Take `FCOC(C(F)(F)F)C(F)(F)F`: the Potency entry was “inactive”. Regarding `CCN(CC)CCNS(=O)(=O)c1ccc(/C=C/C(=O)O)cc1`, the Potency result was “inactive”. Same read-out and setting: the value for `O=C(O)CCC(=O)Nc1ccc(OCC2CCCO2)cc1` (configuration not stated) was “inactive”.

`Cc1nc2c(OCc3ccc(Cl)cc3Cl)cccn2c1N(C)CC1CC1`: the Potency is 16.4 µM (active).

As to `CC(=O)Nc1ccc(NC(=O)CC2CCCC2)cc1`, the Potency entry was “inactive”. On the same count and under the same terms, for `CC(C)NC(=S)N1CCN(C(c2ccccc2)c2ccccc2)CC1` the value was 29.1 µM (active).

Consider `COc1ccc(C2OCC3(CO2)SC(=O)NC3=O)cc1OC` (configuration not stated), for which the Potency result is “inactive”. The same measure, in the same setting: the value for `Cc1ccc(S(=O)(=O)N2[C@@H](c3ccc(Br)cc3)C(C(=O)O)=C[C@H]2CC2CCCC2)cc1` was “inactive”; that for `COc1ccc(-c2csc(N3CCN(Cc4ccc5c(c4)OCO5)CC3)n2)cc1` was “inactive”.

`CC(C)(C)NC(=O)NCc1ccco1`: the Potency entry was “inactive”. Still for that read-out and setting: for `COc1ccc(CCNc2ncnc3nc[nH]c23)cc1OC` the value was 18.4 µM (active).

With `Cc1cccc(C)c1NC(=S)N1CCCCCC1`, the Potency result is “inactive”. On the same count and under the same terms, for `COc1cccc2sc(NNC(=O)c3nc4ccccc4s3)nc12` the value was 5.17 µM (active). On the same count and under the same terms, the value for `c1ccc(CC2CCN(c3nc4ccccc4n4cnnc34)CC2)cc1` was “inactive”; that for `NS(=O)(=O)c1ccc(CCNC(=S)Nc2ccc(S(N)(=O)=O)cc2)cc1` was “inactive”. Consider `O=C(Nc1cccc2cccnc12)c1cccc(Cl)c1`, for which the Potency result was “inactive”. For the molecule `O=S(=O)(Nc1cccc(-c2ccc(N3CCOCC3)nn2)c1)c1ccc(Cl)c(Cl)c1`, the Potency result is “inactive”. With `CC1=C(C)CC(C(=O)NNC(=O)c2csc3c2CCC(C(C)(C)C)C3)C(C(=O)O)C1` (configuration not stated), the Potency result is “inactive”. On to `Nc1cc(=O)nc(SCc2ccccc2)n1Cc1ccco1`, for which the Potency result is “inactive”. Turning to `CN1CCN(S(=O)(=O)c2cccc(C(=O)Nc3cccc(S(N)(=O)=O)c3)c2)CC1`, the Potency result was “inactive”. On the same count and under the same terms, for `CC1CCN(S(=O)(=O)c2ccc3ncn(CC(=O)N(C)C4CCCCC4)c(=O)c3c2)CC1` the value was “inactive”; for `Cc1ccc(N(CCC(=O)O)S(=O)(=O)c2cccc(C(F)(F)F)c2)cc1`, “inactive”. The same measure, in the same setting: the value for `Cc1ccc(-n2c(C)cc(C(=O)CSc3nnc4ccccn34)c2C)cc1` was 23.1 µM (active); that for `CCc1nc2sc3c(Cl)ncnc3c2c2c1CCCC2` was “inactive”; that for `Nc1ccc(C(=O)NCc2ccccc2)cc1` was “inactive”.

For `COc1ccc(CN2C(=O)C(CC(=O)NCc3cccc4ccccc34)CC(C(=O)N3CCOCC3)=C2C)cc1` (configuration not stated), the Potency result is “inactive”. Same read-out and setting: the value for `Cc1ccc(C(=O)Nc2nc(-c3ccccc3)ns2)cc1` was “inactive”; that for `O=C(CC1CCCCC1)NCc1ccccc1` was “inactive”.

`CN(C)S(=O)(=O)c1cccc(NC(=O)COC(=O)c2cc(=O)[nH]c(=O)[nH]2)c1`: the Potency entry is “inactive”. As to `Cc1ccc(C(=O)NNC(=O)c2ccc3c(c2)OCCO3)cc1`, the Potency entry was “inactive”.

For the molecule `N=c1oc2ccccc2cc1C(=O)N/N=C/c1ccccc1`, the Potency result was “inactive”.

For the molecule `CC(C)CCn1c(CN(C)Cc2ccccc2)nc2c1c(=O)n(C)c(=O)n2C`, the Potency is 6.51 µM (active).

Turning to `COc1ccc(NC(=O)c2ccco2)cc1NC(=O)c1ccc(C#N)cc1F`, the Potency entry is “inactive”. On the same count and under the same terms, the value for `COCCNc1nc(-n2nc(C)cc2C)nc2sc3c(c12)CCCC3` was 3.66 µM (active); that for `CCOc1ccc(OCC)c(NC(=O)CCS(=O)(=O)c2ccc(C)cc2)c1` was “inactive”; that for `COc1cccc(NC(=O)Cn2c3ccc(F)cc3c3nc4n(c(=O)c32)CCS4)c1` was “inactive”. Still for that read-out and setting: the value for `O=C(NN1C(=O)C2C(C1=O)C1C=CC2C12CC2)c1ccccc1Cl` (configuration not stated) was “inactive”. On the same count and under the same terms, the value for `O=C(NCCc1ccc2c(c1)OCCO2)c1cc2ccccc2o1` was 16.4 µM (active).

As for `CCOCC(=O)Nc1sc2c(c1C(=O)OCC)CCCC2`, the Potency entry was “inactive”. The same measure, in the same setting: the value for `Oc1cccc(C2c3[nH]c4ccccc4c3CCN2Cc2cnn(-c3ccccc3)c2)c1` (configuration not stated) was “inactive”; that for `CC(C)C[C@H](NC(=O)C1CCC(CNC(=O)[C@@H]2CCCN2C(=O)OC(C)(C)C)CC1)C(=O)O` (some centres not stated) was “inactive”; that for `CCN(CC)C(=O)CSc1nc2ccsc2c(=O)n1Cc1ccccc1Cl` was 18.4 µM (active). On the same count and under the same terms, for `CC[C@]1(O)C[C@@H]2CN(CCc3c([nH]c4ccccc34)[C@@](C(=O)OC)(c3cc4c(cc3OC)N(C)[C@H]3[C@@](O)(C(=O)OC)[C@H](OC(C)=O)[C@]5(CC)C=CCN6CC[C@]43[C@@H]65)C2)C1` the value was 65.1 nM (active) and 47.3 nM (active) and 146 nM (active); for `CC(C)(O)C1=C[N+](=O)CC=C1`, “inactive”; for `CCOC(=O)c1ccc(NC(=O)C2CC(=O)N(c3ccc4c(c3)OCCO4)C2)cc1` (configuration not stated), “inactive”. `N#C/C(C(=O)N1CCOCC1)=C1/SC(Cc2ccc(F)cc2)C(=O)N1c1ccccc1` (configuration not stated): the Potency result was “inactive”.

With `O=C(CN1CCN(c2ccc(Cl)cc2)CC1)c1ccccc1`, the Potency result is “inactive”. On the same count and under the same terms, for `O=C(CSc1ccsc1[N+](=O)[O-])N1CCCCC1` the value was “inactive”; for `CCc1noc(C)c1C(=O)Nc1nc2ccc(OC)cc2s1`, “inactive”. For `Cc1ccc(N=C2SCCCN2C(=O)c2cccc(N3C(=O)CCC3=O)c2)cc1Cl`, the Potency entry was “inactive”.

With `CC1CCN(CCC(=O)Nc2ccccc2)CC1`, the Potency result is “inactive”. For `Cc1ccccc1N1CCN(CCCN2C(=O)C3CCCCN3C2=O)CC1` (configuration not stated), the Potency result was “inactive”. Take `Cc1ccc(S(=O)(=O)N2CCC(C(=O)N3CCCCCCC3)CC2)cc1`: the Potency was 20.6 µM (active). Still for that read-out and setting: for `Nc1ccc(-n2nncc2-c2ccco2)cc1` the value was “inactive”; for `COc1ccc(Nc2ccc3ccccc3c2)cc1`, “inactive”. The same measure, in the same setting: the value for `Cc1ccc(S(=O)(=O)Nc2ccc3ncccc3c2)cc1` was 10.3 µM (active); that for `CC(=O)Nc1ccc(S(=O)(=O)Nc2cccc(NC(=O)C(C)(C)C)c2)cc1` was “inactive”; that for `CCCc1[nH]nc2c1C(c1ccc(OC)c(Cn3nc(C)c(Br)c3C)c1)C(C#N)=C(N)O2` (configuration not stated) was “inactive”. Still for that read-out and setting: for `CCN1C(=O)[C@H]2[C@@H](c3ccc(-c4ccc(OC)cc4)cc3)N[C@@](Cc3ccccc3)(C(=O)OC)[C@H]2C1=O` the value was 18.4 µM (active); for `Cc1ccc(-n2ncc3c(=O)n(Cc4cccc(C(F)(F)F)c4)cnc32)cc1C`, “inactive”. With `COc1cc(CNCc2cccs2)cc(Br)c1OC`, the Potency result was “inactive”. Same read-out and setting: the value for `O=C(CCc1ccccc1)NNc1ccc(F)cc1` was “inactive”; that for `S=C(NN=Cc1ccccn1)Nc1ccccn1` was 1.46 µM (active); that for `CN(Cc1c(F)cccc1Cl)S(=O)(=O)c1cccs1` was “inactive”. Still for that read-out and setting: for `CCn1ncc(CNC(=O)C2(C)CC2(Br)Br)c1C` (configuration not stated) the value was “inactive”. Still for that read-out and setting: the value for `COc1ccc(CN2CC(C(=O)NC3CCCCC3)CC2=O)cc1` (configuration not stated) was “inactive”; that for `O=c1oc(-c2ccco2)nc2sc3c(c12)CCCCC3` was “inactive”; that for `CC1CCCCN1CCCNC(=O)Cn1ncc2c([nH]c3ccccc32)c1=O` (configuration not stated) was “inactive”. In the case of `COc1ccccc1-c1ccnc(-n2ncc(C(=O)NCCCN3CCOCC3)c2C)n1`, the activity change, negative = growth inhibition was 7.6% [at 9.04 µM].

For `Cc1ccccc1Nc1nn2c(=O)c3ccc(C(=O)NCCc4ccc(Cl)cc4)cc3nc2s1`, the Potency was 5.8 µM (active).

Turning to `O=C(CN1CCCC1)N1CCN(c2ccccc2)CC1`, the Potency entry is “inactive”. Still for that read-out and setting: for `COc1ccc(-c2cc(C(=O)NCCCN3CCOCC3)no2)cc1` the value was “inactive”; for `Cc1cccc(/C=N/NC(=O)CNc2cccc3ccccc23)n1`, 18.4 µM (active); for `C=CCNC(=O)c1ccc(C)c(Br)c1`, “inactive”.

`CCCCCNC(=O)C(c1ccc(OC)cc1)n1c(=O)c(-c2ccccc2)nc2ccccc21` (configuration not stated): the Potency is 23.1 µM (active). On the same count and under the same terms, for `O=C(NCc1cccs1)c1ccc(CS(=O)Cc2ccccc2Cl)o1` (configuration not stated) the value was “inactive”.

Values taken from PubChem BioAssay AID686979 (National Center for Advancing Translational Sciences (NCATS), 2013).
